C diff growth – C. difficile growth inhibitors, primary screen, HTS; Clostridium difficile clinical isolate growth, OD600, 24 h; hits give low values; growth activity, negative = inhibition, % at 16 µg/mL (by protocol); actives 0.25% (n = 86,000);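 active = mean growth activity at or below -80% and every replicate also at or below -80%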;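 note: 0% = DMSO wells and -100% = levofloxacin 16 µg/mL wells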
Pf Dd2 inh – P. falciparum Dd2 growth inhibitors, primary screen, SYBR Green fluorescence, single dose replicates. 72 h; hits give low values. activity change, % at 10 µM. actives 2.3% (n = 94,000). AID 1159554, 2015; in the data active = activity change below about -80%
* marks the source's active call; other numbers are inactive results; ? = inconclusive; / = no result given; ! = not active in a repeat. In the library only some 2.4% were active in any assay of this set; here they are far more common.

SMILES	C diff growth	Pf Dd2 inh
COc1ccc2c3c(n(C)c2c1)[C@@H](CO)N(C(=O)CN1CCOCC1)CC31CN(C(C)=O)C1	6	45
O=C(C[C@@H]1CC[C@@H]2[C@H](COC[C@H](O)CN2C(=O)Nc2ccc(Cl)c(Cl)c2)O1)NC1CCC1	-101*!	/
COc1cccc(C#Cc2cnc3c(c2)C(=O)N([C@H](C)CO)C[C@@H](C)[C@H](CN(C)C(=O)C2CCCCC2)O3)c1	22	-68
CC=Cc1ccc2n(c1=O)C[C@@H]1[C@@H](CO)[C@H](C(=O)NCc3cc(F)cc(F)c3)[C@H]2N1S(C)(=O)=O (mixture of isomers)	-1	/
O=C(C1CCC1)N1CC(=O)N2[C@H](CO)[C@@H](c3ccc(C#CCc4ccccc4)cc3)[C@@H]2C1	-9	-86*
C[C@@H]1CN([C@H](C)CO)C(=O)c2cc(NC(=O)Nc3cccc4ccccc34)ccc2O[C@@H](C)CCCCO[C@@H]1CN(C)S(=O)(=O)c1ccc(Cl)cc1	8	-85*
O=C([C@@H]1[C@@H](CO)[C@@H]2Cn3c(cccc3=O)[C@@H]2N1CCC(F)(F)F)N1CCCCC1	2	/
CO[C@H]1CN(C)C(=O)c2ccc(NC(C)=O)cc2OC[C@H](C)N(S(=O)(=O)c2cn(C)cn2)C[C@H]1C	/	13
C[C@@H]1CCCCO[C@@H](CN(C)C(=O)Nc2ccccc2)[C@@H](C)CN([C@@H](C)CO)C(=O)c2cc(NC(=O)Nc3ccc(C(F)(F)F)cc3)ccc2O1	-7	?
O=C(C[C@@H]1CC[C@H](NC(=O)Nc2cc(F)ccc2F)[C@H](CO)O1)Nc1ccc(-c2ccccc2)cc1	3	52
C[C@@H]1CCCCO[C@@H](CN(C)CC2CC2)[C@H](C)CN([C@H](C)CO)C(=O)c2cc(NC(=O)Nc3ccc(C(F)(F)F)cc3)ccc2O1	-9	-69
C[C@@H]1CCCCO[C@H](CN(C)Cc2ccc(C(F)(F)F)cc2)[C@H](C)CN([C@@H](C)CO)C(=O)c2cc(NC(=O)Nc3ccccc3)ccc2O1	4	-76
C[C@H](NC(=O)N(C)C[C@H]1OCc2ccccc2-c2c(n(C)c3ccccc23)C(=O)N([C@@H](C)CO)C[C@@H]1C)c1ccccc1	35	-81*
Cc1ccc(S(=O)(=O)Nc2ccc3c(c2)C(=O)N([C@H](C)CO)C[C@@H](C)[C@@H](CN(C)S(=O)(=O)c2ccc(Cl)cc2)OCCCC[C@@H](C)O3)cc1	-4	-85*
CCC(=O)N1CC(=O)N2[C@H](CO)[C@H](c3ccc(C#Cc4cccc(OC)c4)cc3)[C@H]2C1	-5	-13
C[C@@H]1CN([C@@H](C)CO)C(=O)c2cccc(NC(=O)Nc3ccc4c(c3)OCO4)c2O[C@@H]1CN(C)Cc1ccc(-c2ccccc2)cc1	-96*	-47
COc1ccc(S(=O)(=O)N(C)C[C@H]2OCCCC[C@H](C)Oc3ccc(NC(=O)Nc4cccc5ccccc45)cc3C(=O)N([C@H](C)CO)C[C@@H]2C)cc1	0	-21
C[C@H](CO)N1C[C@H](C)[C@H](CN(C)Cc2ccc(C(=O)Nc3ccccc3N)cc2)Oc2ccc(NC(=O)Nc3ccc4c(c3)OCO4)cc2C1=O	-2	-69
O=C(Nc1ccccc1)Nc1ccc2c(c1)[C@H]1C[C@@H](CC(=O)N3CCOCC3)O[C@@H](CO)[C@H]1O2	-1	-9
COc1ccc2c3c([nH]c2c1)[C@H](CO)N(C(=O)Cc1ccccc1)CC31CN(C(=O)Cc2ccccc2)C1	1	-83*
C[C@H](CO)N1C[C@H](C)[C@H](CN(C)S(=O)(=O)c2cccc(C#N)c2)OCc2ccccc2-c2c(n(C)c3ccccc23)C1=O	0	-83*
C[C@@H]1CCCCO[C@@H](CN(C)CC2CCCCC2)[C@@H](C)CN([C@@H](C)CO)C(=O)c2cc(NC(=O)Nc3ccc4c(c3)OCO4)ccc2O1	-3	-66
CN(C)Cc1cn(CC[C@H]2CC[C@H](NS(=O)(=O)c3ccc(-c4ccccc4)cc3)[C@H](CO)O2)nn1	/	10
C[C@H]1CN([C@@H](C)CO)C(=O)Cc2cc(NC(=O)CCC(F)(F)F)ccc2O[C@@H]1CN(C)C	-1	3
O=C(Nc1ccccc1)N1C[C@@H]2N[C@H](C1)C2c1ccc(-c2ccccc2)cc1 (stereo not given in full)	62	-1
SMILES	C diff growth	Pf Dd2 inh
C[C@@H]1CCCCO[C@H](CN(C)C)[C@H](C)CN([C@H](C)CO)C(=O)c2cc(NC(=O)Nc3cccc4ccccc34)ccc2O1	5	-86*
Cc1ccc(S(=O)(=O)Nc2ccc3c(c2)C(=O)N([C@H](C)CO)C[C@H](C)[C@H](CN(C)C(=O)Nc2c(C)noc2C)OCCCC[C@H](C)O3)cc1	5	14
CCC(=O)N1[C@@H]2Cn3c(ccc(-c4cccnc4)c3=O)[C@H]1[C@@H](C(=O)N1CCc3ccccc3C1)[C@@H]2CO	0	3
COc1ccc(NC(=O)Nc2cccc3c2O[C@H](CN(C)C(=O)Nc2cccc4ccccc24)[C@H](C)CN([C@@H](C)CO)C3=O)cc1	14	-88*
COc1ccc(S(=O)(=O)Nc2ccc3c(c2)C(=O)N([C@@H](C)CO)C[C@H](C)[C@@H](CN(C)C(=O)Nc2ccc(C(F)(F)F)cc2)OCCCC[C@H](C)O3)cc1	2	-75
COCC#Cc1ccc(CC[C@H]2O[C@H]3CC[C@H](CO)O[C@H]3C[C@@H]2n2cc(C3CC3)nn2)cc1	1	-87*
CCC(=O)N1[C@H](CO)[C@H](c2ccccc2)C12CN(C(=O)Nc1cccc(OC)c1)C2	6	2
C[C@@H]1CN([C@@H](C)CO)C(=O)c2cc(NC(=O)Nc3ccc(C(F)(F)F)cc3)ccc2O[C@@H](C)CCCCO[C@@H]1CN(C)CC1CCCCC1	-12	-49

Assay outcomes (PubChem)
